APOBEC3A inh = blocks human APOBEC3A ssDNA deamination | 330,000 tested, 0.41% active | recombinant A3A, FAM/TAMRA ssDNA deamination fluorescence | inhibition, % at 20 µM;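 active = at least 40% inhibition at 20 µM here, with at most 30% in a related deaminase screen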;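 note: plate controls were A3A with DMSO for no effect and wells lacking A3A enzyme for full effect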
H9c2 protect = protects H9c2 cardiomyocytes from peroxide injury | H2O2 injury protection, ATPLite, 2 h | protection from H2O2 cell death, % at 20 µM | 360,000 tested, 0.63% active;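 active = compounds giving at least 50% protection of heart cells from peroxide-induced death in the single-dose screen, raw or plate-pattern-corrected value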;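 note: 0% = DMSO wells with peroxide and 100% = DMSO wells without peroxide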
PfGluPho inh = PfG6PD (Plasmodium falciparum) enzyme inhibition. inhibition, % at 20 µM. PfGluPho enzyme, NADPH resazurin-diaphorase fluorescence. AID 504690. 350,000 tested, 0.78% active;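 active = inhibition reaching at least a set limit at 20 µM in the primary screen, cut at about 59% in these data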;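 note: 0% = DMSO wells with substrate and 100% = DMSO wells lacking glucose-6-phosphate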
NadD block = blocks S. aureus nicotinate mononucleotide adenylyltransferase; purified NadD enzyme, colorimetric absorbance read-out; inhibition, % at 20 µM; 360,000 tested, 0.78% active; in the data active = inhibition above about 26%
TAG inh = reduces triacylglycerol accumulation in H9c2 cells | Nile Red lipid (TAG) fluorescence; cells loaded with 200 µM oleic acid | inhibition, % at 12.5 µM | 230,000 tested, 0.66% active | AID 651582;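 active = pattern-corrected inhibition of lipid staining of at least 50% with the nuclear-stain viability signal not falling by more than 50%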;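 note: 0% = DMSO wells and 100% = triacsin C control wells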
A3G deaminase = blocks human APOBEC3G single-stranded DNA deamination | Q9HC16 | inhibition, % at 20 µM | 330,000 tested, 0.28% active | AID 493012 | recombinant A3G, ssDNA deamination FAM/TAMRA fluorescence;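 active = inhibition of at least 40% at 20 µM, with no more than 30% in the related APOBEC3A deaminase screen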;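 note: plate controls were DMSO wells with A3G for no effect and wells lacking A3G enzyme for full effect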
Target sequence (Q9HC16 whole entry, looked up): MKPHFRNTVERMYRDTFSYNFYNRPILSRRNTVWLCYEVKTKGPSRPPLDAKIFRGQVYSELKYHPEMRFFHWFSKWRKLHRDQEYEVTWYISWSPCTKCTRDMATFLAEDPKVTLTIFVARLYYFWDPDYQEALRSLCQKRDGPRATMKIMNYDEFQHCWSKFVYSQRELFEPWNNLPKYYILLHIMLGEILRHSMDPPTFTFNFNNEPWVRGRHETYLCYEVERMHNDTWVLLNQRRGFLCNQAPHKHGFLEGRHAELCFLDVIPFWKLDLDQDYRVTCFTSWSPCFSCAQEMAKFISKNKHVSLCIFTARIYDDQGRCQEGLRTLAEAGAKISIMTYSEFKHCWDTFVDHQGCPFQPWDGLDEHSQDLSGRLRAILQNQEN
TAG conf = triacylglycerol accumulation inhibition, confirmation. shares compounds with TAG inh. inhibition, % at 12.5 µM. 990 tested, 71% active. H9c2 lipid accumulation, Nile Red fluorescence; cells loaded with 200 µM oleic acid. AID 651629;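 active = mean inhibition across replicates of 40% or more; inactive = mean inhibition below 40%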;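 note: plate controls were DMSO only wells for no effect and Triacsin C treated wells for full effect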
Starred values were filed as active, the others as inactive; . = no result given. Only some compounds are listed: those with a hit (about 2.9% of all), similar ones and a draw of the others.

SMILES	APOBEC3A inh	H9c2 protect	PfGluPho inh	NadD block	TAG inh	A3G deaminase	TAG conf
CCOc1ccc(NC(=O)Cn2nnc(-c3ccccc3NC(=O)C3CC3)n2)cc1	0	-3	-10	-11	72*	-3	40
O=C(c1cc(-c2ccncc2)nc2c(Cl)cccc12)N1CCN(c2ccccc2F)CC1	1	4	.	10	56*	-7	69*
Clc1ccc(-c2csc(NNC3=NCCCCC3)n2)cc1	-3	-10	45	-5	148*	-2	132*
COc1ccc2[nH]c3c(c2c1)CCN1C(=O)C(CC(=O)NCC24CC5CC(CC(C5)C2)C4)C[C@H](C(=O)N(C(C)C)C(C)C)[C@@]31C (stereo partly specified)	0	3	15	-3	51*	-3	59*
COCCOC(=O)c1[nH]c2c(c1C)C(=O)CC(c1ccccc1)C2 (stereo unspecified)	0	-8	12	5	80*	-6	47*
COc1ccc(-c2sc3cc4c(cc3c2C#Cc2ccc(N)cc2)OCO4)cc1	-2	-14	10	8	55*	-6	58*
O=c1cc(-c2cccc(Cl)c2)oc2cccc(O)c12	-1	-4	3	-1	92*	-7	1
COc1ccc(CC(N)c2csc(NC(=O)c3cccc(OC(F)(F)F)c3)n2)cc1 (stereo unspecified)	.	-27	.	3	52*	.	34
COc1ccc(-c2noc(-c3ccccc3C(=O)Nc3cccnc3)n2)cc1	0	-1	5	1	57*	-2	33
COc1cc2c3c(cccc3c1)C(=O)N(CCN1CCCC1)C2=O	.	9	-3	-3	117*	.	109*
CC1=C(C(=O)Nc2ccccc2)C(c2ccco2)C(C#N)=C(SCC(=O)Nc2cccc(C)c2C)N1 (stereo unspecified)	-7	8	6	11	.	1	.
COc1cccc(NC(=O)CN(C)C(=O)c2ccc(Cl)c(S(=O)(=O)N3CCCCCC3)c2)c1	-3	-1	-10	-7	9	-10	.
CNC(=S)NN=C(C)c1ccc(OC)cc1O	.	-8	-24	0	72*	.	41*
Cc1cccc(C)c1NC(=O)c1cccc2c1C(=O)N(C1CCCCC1)C2	-2	-4	10	-1	.	-1	.
CCOc1ccccc1-c1noc(CCC(=O)Nc2cccnc2)n1	-4	-1	2	-6	.	-8	.
O=C(COc1ccccc1Cl)NCc1ccccc1	-3	-1	-3	-3	-7	0	.
O=C(N/N=C/c1cn(-c2ccccc2)nc1-c1cc2ccccc2o1)c1ccccc1Br	0	16	-3	28	.	-2	.
COc1cc(/C=C2/NC(=O)N(Cc3ccccc3F)C2=O)ccc1O	0	10	-3	0	59*	-5	63*
CCN(CC)C(=O)Cn1cnc2sc(C)c(S(=O)(=O)N3CCC(C)CC3)c2c1=O	-4	2	12	-4	.	-6	.
COCCCNC(=O)CCc1c(C)c2cc3c(C)coc3cc2oc1=O	-1	-7	-8	-4	.	1	.
Fc1ccc(N2C(=S)SC(=Nc3ccccc3)C2=Nc2ccccc2)cc1	.	-10	7	5	38	.	.
COC(=O)[C@]12CCCCC=C1N(CCC1=CCCCC1)C(=O)[C@H](CC(=O)N1CCCC1)C2	.	.	.	11	.	.	.
CN(Cc1cc([N+](=O)[O-])ccc1Cl)C(=O)C[n+]1ccccc1	1	1	10	-3	.	-8	.
COc1ccccc1CNC(=O)Nc1nc(C(N)CCc2ccccc2)cs1 (stereo unspecified)	.	-9	.	5	57*	.	35
COc1cc(OC)c(-c2nn3c(-c4ccco4)nnc3s2)cc1OC	.	74*	39	2	54*	.	38
Cc1ccc(C)c(SCC(=O)OC/C(O)=C(\C#N)c2nc3ccccc3[nH]2)c1	.	-10	-9	28	19	.	.
S=C(SSC(=S)N1CCOCC1)N1CCOCC1	.	-20	.	16	.	.	.
CCCC(C(=O)NC(C)(C)C)N(Cc1ccccc1)C(=O)c1snc(C(N)=O)c1N (stereo unspecified)	.	5	-1	-2	69*	.	0

Screening data (PubChem)
